# Assay results taken from article PMC4336329 (PLoS ONE, 2015).
# Hit rate of the full screen: of about 310,000 compounds, about 14,000 (4.5%) showed an effect of 50% or more. Effects have a minus sign here. Only a selection was taken, and strong results are over-represented in it overall.
# Biological target: human ether-à-go-go-related gene (hERG) potassium channel (human, UniProt Q12809)
# Experiment: primary screen, population patch clamp on CHO cells stably expressing hERG; higher = less effect of the substance
# 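Note: peak tail current of the secondary pulse compared with the same well before compound.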
# Sequence of human ether-à-go-go-related gene (hERG) potassium channel (Q12809 whole entry, looked up): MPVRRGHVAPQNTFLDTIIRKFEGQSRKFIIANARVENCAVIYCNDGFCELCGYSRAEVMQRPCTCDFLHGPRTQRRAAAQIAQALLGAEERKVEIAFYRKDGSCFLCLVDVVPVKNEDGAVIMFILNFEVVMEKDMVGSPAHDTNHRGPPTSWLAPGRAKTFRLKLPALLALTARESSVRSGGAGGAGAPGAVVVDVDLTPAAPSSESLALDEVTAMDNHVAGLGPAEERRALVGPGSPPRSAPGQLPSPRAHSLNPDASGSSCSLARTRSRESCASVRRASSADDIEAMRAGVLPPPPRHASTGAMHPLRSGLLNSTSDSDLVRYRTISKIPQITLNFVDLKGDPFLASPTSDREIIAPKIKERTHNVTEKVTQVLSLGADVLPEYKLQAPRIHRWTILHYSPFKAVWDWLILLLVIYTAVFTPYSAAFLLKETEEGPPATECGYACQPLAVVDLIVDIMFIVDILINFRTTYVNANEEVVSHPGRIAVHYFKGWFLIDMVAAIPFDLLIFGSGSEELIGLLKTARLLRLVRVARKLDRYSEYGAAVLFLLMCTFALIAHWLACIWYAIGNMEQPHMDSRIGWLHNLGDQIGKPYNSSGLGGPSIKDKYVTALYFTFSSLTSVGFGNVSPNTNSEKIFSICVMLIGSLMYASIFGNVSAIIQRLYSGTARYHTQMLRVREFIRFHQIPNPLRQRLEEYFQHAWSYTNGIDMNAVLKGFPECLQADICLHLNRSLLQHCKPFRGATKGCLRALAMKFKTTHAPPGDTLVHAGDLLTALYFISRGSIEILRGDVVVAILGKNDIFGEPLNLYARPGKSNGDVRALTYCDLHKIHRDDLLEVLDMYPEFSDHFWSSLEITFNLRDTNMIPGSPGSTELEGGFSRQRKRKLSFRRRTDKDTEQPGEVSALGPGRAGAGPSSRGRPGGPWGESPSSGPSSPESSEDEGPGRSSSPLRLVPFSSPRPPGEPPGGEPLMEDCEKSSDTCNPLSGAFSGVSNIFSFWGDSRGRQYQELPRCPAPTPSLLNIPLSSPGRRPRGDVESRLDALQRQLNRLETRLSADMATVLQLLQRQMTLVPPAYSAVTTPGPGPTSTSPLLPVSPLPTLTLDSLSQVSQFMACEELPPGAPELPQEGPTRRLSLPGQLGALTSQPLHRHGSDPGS
row,SMILES,"hERG current change (%, negative = inhibition) at 10uM [%]"
1,O=c1[nH]c(C2CCN(S(=O)(=O)c3ccccc3)CC2)nc2c1nnn2Cc1c(F)cccc1Cl,-2.84
2,CCCN(C(=O)CCOc1ccc(C(C)(C)C)cc1)c1c(N)n(Cc2ccccc2)c(=O)[nH]c1=O,29.7
3,O=C(NCC(=O)N1CCN(C/C=C/c2ccccc2)CC1)c1ccc(OC(F)F)cc1,-79.5
4,NC(=O)C1CCN(CC(=O)Nc2ccccc2Sc2ccc(Cl)cc2)CC1,-53.7
5,CCCc1[nH]nc2c1C1(C(=O)N(CC)c3ccccc31)C(C#N)=C(N)O2 (stereo not drawn),-6.38
6,COC(=O)c1cc(NC(=O)Cn2nc(C)n3cccc3c2=O)cc(C(=O)OC)c1,4.88
7,O=C(CSc1nc2nn(-c3ccccc3)c(=O)c-2c2n1CCCCC2)Nc1ccc(F)cc1F,-63.2
8,Cc1nc(C(=O)N2CCCC(N3CCN(c4ccccc4C)CC3)C2)cs1 (stereo not drawn),-39.5
9,O=C(c1cc([N+](=O)[O-])ccc1N1CCOCC1)N1CCN(S(=O)(=O)c2ccc(F)cc2)CC1,-32.5
10,Cc1cc(C)n2ncnc2n1,2.2
11,CC(=O)N(CC1CCCO1)c1nnc(-c2cnccn2)s1 (stereo not drawn),12.8
12,Cc1oc(-c2cccc(Cl)c2)nc1CN1CCC(C(=O)NC2CC2)CC1,16.2
13,CC#CCN1c2ccccc2[C@]23C[C@@H](C(=O)OC)N(C(=O)c4ccco4)C2=NC(C(=O)OC)=C(C(=O)OC)[C@H]13,-2.03
14,O=C(c1ccco1)N1CCN(CC(O)Cn2c3ccccc3c3ccccc32)CC1 (stereo not drawn),-41.9
15,CCN1CCN(C2=C(NS(=O)(=O)c3ccc(Br)cc3)C(=O)c3ccccc3C2=O)CC1,-61.5
16,O=C(COC(=O)Cc1ccsc1)NCc1ccccc1,19.6
17,CCOc1cc(-c2cn(S(=O)(=O)c3cccc4nsnc34)nc2N)cc(OCC)c1OCC,0.719
18,CCN(CC)CCc1nc(-c2ccccc2)no1.O=C(O)CC(O)(CC(=O)O)C(=O)O,-10.6
19,COCCCN(C(=O)c1ccccc1)c1nc(-c2ccc(OC)cc2)cs1,18.3
20,CC(=O)Nc1ccc(NC(=O)C(C)OC(=O)C2CC(=O)N(CCc3ccccc3)C2)cc1 (stereo not drawn),14.4
21,CC(C)OCC(O)CN1CCN(CCN2C(=O)c3cccc4cccc(c34)C2=O)CC1.Cl (stereo not drawn),-51.7
22,CCCCOC(=O)c1ccc(NC(C)=O)cc1,-11.2
23,CCOc1ccc(-c2nnc(-c3ccccc3)n2-c2ccccc2)cc1,-18.8
24,O=C(NC(=S)N1CCN(C/C=C/c2ccccc2)CC1)c1ccc(F)cc1,-43.7
25,Cc1cccc(OCC(O)CN2CCN(c3ccccn3)CC2)c1C.Cl (stereo not drawn),-45.5
26,COc1ccc(C(=O)/C=C/Nc2ccc([N+](=O)[O-])cc2C)c(OC)c1,3.07
27,CC(=O)Nc1ccc(S(=O)(=O)NCC(=O)OCC(=O)N2CCCc3ccccc32)cc1,4.4

row,SMILES,"hERG current change (%, negative = inhibition) at 10uM [%]"
1,C/C(=C\c1ccc2c(c1)OCO2)C1Nc2cccc3cccc(c23)N1,16.8
2,CN(CC(=O)Nc1c(Cl)cccc1Cl)C(=O)Cc1cccs1,2.98
3,COc1cccc(-c2cnc(OC(C)(C)C)nc2OC(C)(C)C)c1,14.7
4,NS(=O)(=O)c1ccc(NCc2cc(Cl)ccc2OCc2ccc(F)cc2)cc1,3.36
5,COc1ccc(-c2nn(-c3ccccc3)cc2/C=N/NC(=O)c2ccc(Br)o2)cc1,-0.138
6,Cc1ccc(C)c(OCCCN2CCCC2)c1.O=C(O)C(=O)O,-54.9
7,COc1cccc(-c2nn(-c3ccccc3)cc2/C=C(\C#N)C(=O)NCCCn2ccnc2)c1,-38.8
8,Cc1c(CCC(=O)O)c(=O)oc2cc3occ(-c4ccccc4)c3cc12,-27.8
9,COc1ccc(NC(C)=[N+](C)CCNS(=O)(=O)c2ccc(Cl)cc2)cc1.[I-],-70.2
10,Cc1ccc(C)c(CSc2ccc3nnc(-c4ccccn4)n3n2)c1,-76.5
11,O=C1CCCN1c1cc(Cl)ccc1Cl,2.17
12,Cc1ccc2nc(-c3ccc(NC(=O)CN4C(=O)NC(C)(c5ccc(OC(F)F)cc5)C4=O)cc3)sc2c1 (stereo not drawn),12.4
13,CC(=O)N1CCc2cc(S(=O)(=O)CCC(=O)N3CCN(c4ccccc4)CC3)ccc21,7.15
14,O=C(Nc1ccccc1)Nc1ccc2c(c1)CCC2,29.8
15,Cc1ccc(C(=O)Nc2ccc3c4c(cccc24)CC3)cc1[N+](=O)[O-],-1.54
16,O=C(c1ccc(F)cc1Cl)N1CCN(CCc2ccccc2)CC1,-44
17,CCCCCCNCc1cccc(Br)c1.Cl,-11.3
18,Cc1onc(-c2ccccc2)c1C(=O)OCc1nnc(-c2ccccc2)o1,-15.6
19,CC(=O)Nc1ccc(CN2CCCC(C(=O)c3ccc(C(F)(F)F)cc3)C2)cc1 (stereo not drawn),-77.3
20,O=C(Nc1ncnc2sc3c(c12)CCCC3)c1ccncc1,-14.2
21,COc1ccc2[nH]c(=O)c(CN(Cc3ccccc3)Cc3nnnn3CC3CCCO3)cc2c1 (stereo not drawn),-4.75
22,O=C(CCc1nc2ccccc2c(=O)[nH]1)N1CCN(S(=O)(=O)c2ccc(F)cc2)CC1,-27.6
23,C=CCN(CC=C)C(=O)C1CCN(S(=O)(=O)c2ccc(N3CCCC3=O)cc2)CC1,5.01
24,Cc1cc(C)cc(NC(=O)N2CCCC2C(=O)Nc2ccc(-n3cnnn3)cc2)c1 (stereo not drawn),-54.1
25,CCNCc1cc(Cl)c(OCc2ccccc2)c(OCC)c1.Cl,-8.51
26,CCOc1ccc(NC(=O)c2c(NC(=O)CN3CCCC3)sc3c2CCC3)cc1,-3.84
27,O=C(NNC(=O)c1csc(N2CCOCC2)n1)c1ccc(=O)[nH]c1,6.26
